# Test results taken from PubChem BioAssay AID1159580 (chemical genetic matrix, 2015).
# Out of some 5,500 compounds screened, about 2,000 (36%) were called active. Roughly 18% stayed inconclusive and do not appear here. The list shows a part of the results. A number with no mark means an inactive call. Cut-off read from the data, not from the text of the source: active = normalized growth mostly below about 0.91 (no sharp cut-off); inconclusive = no clear call, values can overlap the other calls; inactive = mostly above about 0.92.
# Test: chemical genetic growth profiling, strain panel (AID 1159580);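 note: tested at 20 µM; growth read once vehicle control cultures reached saturation at 30 °C; 1 = growth at the plate median or of vehicle wells; lower values mean less growth of the strain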
# Details: S. cerevisiae deletion strains, growth OD
# [1] = locus YCL061C, strain MRC1, hits give low values
# [2] = locus YHR030C, strain SLT2, hits give low values
# [3] = locus YHR079C, strain IRE1, hits give low values
# [4] = locus YJL095W, strain BCK1, hits give low values
# [5] = locus YJR066W, strain TOR1, hits give low values
# [6] = locus YLR113W, strain HOG1, hits give low values
# [7] = locus YNL183C, strain NPR1, hits give low values
# [8] = locus YOR231W, strain MKK1, hits give low values
# [9] = locus YPL256C, strain CLN2, hits give low values
smiles,measurement,setting,value
COc1ccc(NC(=O)C(C)c2ccc(CC(C)C)cc2)cc1 (stereo unspecified),normalized growth,"locus YAL013W, strain DEP1, hits give low values",0.976
same,normalized growth,"locus YBR229C, strain ROT2, hits give low values",0.897 (active)
same,normalized growth,[1],0.848 (active)
same,normalized growth,"locus YDL101C, strain DUN1, hits give low values",0.956
same,normalized growth,"locus YDL134C, strain PPH21, hits give low values",0.965
same,normalized growth,"locus YDR150W, strain NUM1, hits give low values",0.91
same,normalized growth,"locus YEL061C, strain CIN8, hits give low values",0.943
same,normalized growth,"locus YGR078C, strain PAC10, hits give low values",0.886 (active)
same,normalized growth,[2],0.916
same,normalized growth,"locus YHR087W, strain rtc3, hits give low values",0.824 (active)
same,normalized growth,"locus YJR043C, strain POL32, hits give low values",0.907 (active)
same,normalized growth,"locus YJR075W, strain HOC1, hits give low values",0.804 (active)
same,normalized growth,"locus YKL190W, strain CNB1, hits give low values",0.914 (active)
same,normalized growth,"locus YLR039C, strain RIC1, hits give low values",0.527 (active)
same,normalized growth,"locus YLR058C, strain SHM2 (second series), hits give low values",0.974
same,normalized growth,"locus YLR085C, strain ARP6, hits give low values",0.878
same,normalized growth,"locus YLR262C, strain YPT6, hits give low values",0.46 (active)
same,normalized growth,"locus YML094W, strain GIM5, hits give low values",0.903
same,normalized growth,"locus YMR219W, strain ESC1, hits give low values",0.94 (active)
same,normalized growth,"locus YMR263W, strain SAP30, hits give low values",0.963
same,normalized growth,"locus YMR307W, strain GAS1, hits give low values",0.774
same,normalized growth,"locus YNL153C, strain GIM3, hits give low values",0.932
same,normalized growth,"locus YNL298W, strain CLA4 (second series), hits give low values",0.937
same,normalized growth,"locus YNL322C, strain KRE1, hits give low values",0.967
same,normalized growth,"locus YNR030W, strain Alg12, hits give low values",0.872 (active)
same,normalized growth,"locus YPL055C, strain LGE1, hits give low values",0.838
same,normalized growth,"locus YPL241C, strain CIN2, hits give low values",0.858 (active)
same,normalized growth,"locus YPR135W, strain CTF4, hits give low values",0.855
CN1[C@@H]2CC[C@@H]1CC(O)C2 (stereo partly specified),normalized growth,[2],1.03
same,normalized growth,[3],1.04
same,normalized growth,[4],1.05
same,normalized growth,[5],0.983
same,normalized growth,[6],0.98
same,normalized growth,[7],0.986
same,normalized growth,[8],1.01
same,normalized growth,[9],1.06
CCN1C[C@]2(OC(=O)c3ccccc3NC(C)=O)CCC(OC)[C@]34C1[C@H](CC23)[C@@]1(O)CC(OC)[C@H]2CC4C1(O)[C@H]2OC (stereo partly specified),normalized growth,"locus YAL021C, strain ccr4, hits give low values",0.966
same,normalized growth,"locus YAL026C, strain drs2, hits give low values",0.981
same,normalized growth,"locus YAL030W, strain snc1, hits give low values",0.977
same,normalized growth,"locus YBL061C, strain skt5, hits give low values",0.971
same,normalized growth,"locus YBR009C, strain hhf1, hits give low values",0.985
same,normalized growth,"locus YBR023C, strain chs3, hits give low values",0.977
same,normalized growth,"locus YBR171W, strain sec66, hits give low values",0.96
same,normalized growth,"locus YBR231C, strain swc5, hits give low values",0.972
same,normalized growth,"locus YBR279W, strain paf1, hits give low values",0.979
same,normalized growth,"locus YCL011C, strain gbp2, hits give low values",0.947
same,normalized growth,"locus YCL016C, strain dcc1, hits give low values",0.971
same,normalized growth,[1],1
same,normalized growth,"locus YCL069W, strain vba3, hits give low values",0.955
same,normalized growth,"locus YCR088W, strain abp1, hits give low values",0.946
same,normalized growth,"locus YDL005C, strain med2, hits give low values",0.948
same,normalized growth,"locus YDL040C, strain nat1, hits give low values",0.969
same,normalized growth,"locus YDR001C, strain nth1, hits give low values",0.977
same,normalized growth,"locus YDR069C, strain doa4, hits give low values",0.953
same,normalized growth,"locus YDR137W, strain rgp1, hits give low values",1.02
same,normalized growth,"locus YDR159W, strain sac3, hits give low values",0.979
same,normalized growth,"locus YDR195W, strain ref2",0.963
same,normalized growth,"locus YDR297W, strain sur2, hits give low values",0.967
same,normalized growth,"locus YDR334W, strain swr1, hits give low values",0.974
same,normalized growth,"locus YDR335W, strain msn5, hits give low values",0.958
same,normalized growth,"locus YDR392W, strain spt3, hits give low values",0.921
same,normalized growth,"locus YEL003W, strain gim4, hits give low values",0.98
same,normalized growth,"locus YEL037C, strain rad23, hits give low values",0.958
same,normalized growth,"locus YEL061C, strain CIN8 (second series), hits give low values",0.963
same,normalized growth,"locus YER015W, strain faa2, hits give low values",0.974
same,normalized growth,"locus YER016W, strain bim1, hits give low values",0.979
same,normalized growth,"locus YER111C, strain swi4, hits give low values",0.986
same,normalized growth,"locus YER155C, strain BEM2 (second series), hits give low values",0.974
same,normalized growth,"locus YFR010W, strain ubp6, hits give low values",0.975
same,normalized growth,"locus YGL167C, strain pmr1, hits give low values",0.974
same,normalized growth,"locus YGL173C, strain kem1, hits give low values",0.972
same,normalized growth,"locus YGL227W, strain vid30, hits give low values",0.956
same,normalized growth,"locus YGL240W, strain doc1, hits give low values",0.973
same,normalized growth,"locus YGL253W, strain hxk2, hits give low values",0.963
same,normalized growth,"locus YHR013C, strain ard1, hits give low values",0.969
same,normalized growth,"locus YHR027C, strain rpn1, hits give low values",0.992
same,normalized growth,[2],0.976
same,normalized growth,[3],0.98
same,normalized growth,"locus YHR142W, strain chs7, hits give low values",0.95
same,normalized growth,"locus YJL092W, strain hpr5, hits give low values",0.953
same,normalized growth,"locus YJL095W, strain BCK1 (second series), hits give low values",0.974
same,normalized growth,[4],0.97
same,normalized growth,"locus YJL115W, strain asf1, hits give low values",0.973
same,normalized growth,"locus YJL129C, strain trk1, hits give low values",0.961
same,normalized growth,"locus YJL154C, strain vps35, hits give low values",0.952
same,normalized growth,"locus YJL164C, strain tpk1, hits give low values",0.983
same,normalized growth,"locus YJL166W, strain qcr8, hits give low values",0.979
same,normalized growth,"locus YJL187C, strain SWE1, hits give low values",0.987
same,normalized growth,[5],0.975
same,normalized growth,"locus YKL160W, strain elf1, hits give low values",0.979
same,normalized growth,"locus YKR026C, strain gcn3, hits give low values",0.975
same,normalized growth,"locus YKR091W, strain srl3, hits give low values",0.979
same,normalized growth,"locus YLL001W, strain dnm1, hits give low values",0.993
same,normalized growth,"locus YLL026W, hits give low values",0.984
same,normalized growth,"locus YLL041C, strain sdh2, hits give low values",0.978
same,normalized growth,"locus YLR027C, strain aat2, hits give low values",0.967
same,normalized growth,[6],0.969
same,normalized growth,"locus YLR221C, strain rsa3, hits give low values",0.976
same,normalized growth,"locus YLR258W, strain gsy2, hits give low values",0.974
same,normalized growth,"locus YLR262C, strain YPT6 (second series), hits give low values",1.04
same,normalized growth,"locus YLR320W, strain mms22, hits give low values",0.983
same,normalized growth,"locus YLR342W, strain FKS1, hits give low values",0.961
same,normalized growth,"locus YLR357W, strain rsc2, hits give low values",0.945
same,normalized growth,"locus YLR370C, strain arc18, hits give low values",0.973
same,normalized growth,"locus YLR384C, strain iki3, hits give low values",0.959
same,normalized growth,"locus YML120C, strain ndi1, hits give low values",0.974
same,normalized growth,"locus YMR058W, strain fet3, hits give low values",0.989
same,normalized growth,"locus YMR125W, strain sto1, hits give low values",0.953
same,normalized growth,"locus YMR129W, hits give low values",0.98
same,normalized growth,"locus YMR205C, strain PFK2, hits give low values",0.993
same,normalized growth,"locus YMR231W, strain pep5, hits give low values",0.953
same,normalized growth,"locus YNL071W, strain lat1, hits give low values",0.956
same,normalized growth,[7],0.905
same,normalized growth,"locus YNL209W, strain ssb2, hits give low values",0.974
same,normalized growth,"locus YNL248C, strain rpa49, hits give low values",0.98
same,normalized growth,"locus YNL322C, strain KRE1 (second series), hits give low values",0.972
same,normalized growth,"locus YNR049C, strain mso1, hits give low values",0.979
same,normalized growth,"locus YOR001W, strain rrp6, hits give low values",0.961
same,normalized growth,"locus YOR070C, strain gyp1, hits give low values",0.964
same,normalized growth,"locus YOR080W, strain dia2, hits give low values",0.97
same,normalized growth,"locus YOR083W, strain WHI5, hits give low values",0.973
same,normalized growth,"locus YOR106W, strain vam3, hits give low values",0.959
same,normalized growth,[8],0.978
same,normalized growth,"locus YOR265W, strain rbl2, hits give low values",0.982
same,normalized growth,"locus YOR270C, strain vph1, hits give low values",0.975
same,normalized growth,"locus YOR290C, strain snf2, hits give low values",0.986
same,normalized growth,"locus YPL051W, strain arl3, hits give low values",0.979
same,normalized growth,"locus YPL078C, strain atp4, hits give low values",0.971
same,normalized growth,"locus YPL106C, strain sse1, hits give low values",0.923
same,normalized growth,"locus YPL240C, strain hsp82, hits give low values",0.963
same,normalized growth,[9],0.956
